Structures are written as SMILES. Compounds without any hit were thinned out: in the full panel of roughly 83,000, 20% have a hit.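 Cell lines were cultured in 96-well plates, exposed to a single compound concentration, and assessed for percent growth 48 hours later.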 Unmarked numbers belong to inactive results. Activity calls are given as the source filed them. How the source made its calls: active means growth percent below 10; inactive means the rest.

Among the test systems are NCI-H23 lung; NCI-H226 lung; NCI-H322M lung; HOP-62 NSCLC; NCI-H460 lung; HOP-92 NSCLC; NCI-H522 lung; A549/ATCC NSCLC; 786-0 renal; COLO 205 colon; DU-145 prostate; K-562 leukemia; MALME-3M melanoma; MDA-MB-231 breast; RXF 393 renal; SF-268 CNS; SF-295 CNS; SF-539 CNS; UACC-257 melanoma; M14 melanoma.
What all share (assay): NCI-60 one-dose screen, 48 h (100 = growth as untreated, 0 = no growth, -100 = all killed)
What all share (conditions): 10 µM unless noted

For the compound `COc1cc(OCc2cccc(-c3ccc4c(c3)OCCO4)c2C)cc(OC)c1C=O`, the growth is 52.4% with NCI-H23 lung; 32.6% in the experiment on NCI-H226 lung; 85.3% with NCI-H322M lung; 73.4% in the experiment with HOP-62 NSCLC; 72.2% in the experiment with NCI-H460 lung; 79.5% in the experiment on HOP-92 NSCLC. In addition, the growth was 42.7% in the experiment on NCI-H522 lung; 69% with A549/ATCC NSCLC; 67.1% in the experiment with 786-0 renal; 40.8% in the experiment with COLO 205 colon; 77.8% in the experiment on DU-145 prostate; 29.9% in the experiment on K-562 leukemia. For the same compound, the growth was 58.9% with MALME-3M melanoma; 64.8% in the experiment on MDA-MB-231 breast; 74.2% in the experiment with RXF 393 renal; 70.3% with SF-268 CNS; 72.1% in the experiment with SF-295 CNS; 77.9% with SF-539 CNS. The growth is 42.3% with UACC-257 melanoma and 59.2% in the experiment on M14 melanoma.
As to `O=C1C(Nc2ccc(Br)cc2)=C(I)C(=O)c2ncccc21`, the growth was 10.6% with NCI-H23 lung; 87.3% in the experiment on NCI-H226 lung; 84.4% in the experiment on NCI-H322M lung; 42.1% in the experiment on HOP-62 NSCLC; 23.3% in the experiment on NCI-H460 lung; -82.6% (active) in the experiment with HOP-92 NSCLC. Also, the growth in the experiment with NCI-H522 lung was -46.2% (active); in the experiment with A549/ATCC NSCLC, 46.8%; in the experiment on 786-0 renal it was 44.4%; in the experiment on COLO 205 colon, 23.5%; in the experiment on DU-145 prostate, 20.5%; in the experiment with K-562 leukemia, 5.98% (active). For the same compound, the growth was -6.23% (active) in the experiment on MALME-3M melanoma; 6.88% (active) in the experiment with MDA-MB-231 breast; 45.8% in the experiment with RXF 393 renal; 46.2% in the experiment on SF-268 CNS; 86.6% in the experiment with SF-295 CNS; 15.3% with SF-539 CNS. For the same compound, the values for the growth with UACC-257 melanoma and in the experiment with M14 melanoma were 49.3% and 10.4%, respectively.
As for `C#CCOC(=O)C(N)CSSCC(N)C(=O)O` (stereo not given), the growth with NCI-H23 lung is 103%; with NCI-H226 lung it was 112%; in the experiment with NCI-H322M lung, 91.2%; with HOP-62 NSCLC, 94.9%; with NCI-H460 lung, 90.4%; with HOP-92 NSCLC, 97.5%. Besides, the growth in the experiment on NCI-H522 lung was 86.1%; in the experiment with A549/ATCC NSCLC it was 98.2%; with 786-0 renal, 100%; in the experiment on COLO 205 colon it was 104%; in the experiment on DU-145 prostate, 119%; in the experiment on K-562 leukemia, 108%. In addition, the growth with MALME-3M melanoma is 95.6%; with MDA-MB-231 breast it was 105%; in the experiment with RXF 393 renal, 114%; in the experiment with SF-268 CNS, 100%; with SF-295 CNS it was 103%; in the experiment with SF-539 CNS, 90.8%. Also, the growth with UACC-257 melanoma is 104%; in the experiment with M14 melanoma, 100%.
In the case of `O=C(/C=C/c1ccc([N+](=O)[O-])cc1)c1cccc(Nc2nc(Nc3ccccc3)nc(Nc3ccccc3)n2)c1`, the growth in the experiment with NCI-H23 lung is 60.9%; in the experiment on NCI-H226 lung, 82.6%; in the experiment with NCI-H322M lung, 75.9%; in the experiment with HOP-62 NSCLC, 69.2%; with NCI-H460 lung, 81.1%; in the experiment on HOP-92 NSCLC it was -2.76% (active). In addition, the growth with NCI-H522 lung is 78.7%; in the experiment with A549/ATCC NSCLC, 72.7%; with 786-0 renal it was 70.5%; in the experiment with COLO 205 colon, 65.1%; in the experiment with DU-145 prostate it was 77.3%; in the experiment with K-562 leukemia, 60.8%. Moreover, the growth was 87.5% in the experiment with MALME-3M melanoma; 70.9% in the experiment with MDA-MB-231 breast; -39.7% (active) in the experiment on RXF 393 renal; 85.5% with SF-268 CNS; 79.7% in the experiment with SF-295 CNS; 74.7% with SF-539 CNS. The growth in the experiment with UACC-257 melanoma is 98.7%; in the experiment with M14 melanoma, 74.5%.
For `CCOC(=O)CC1C(CNC(=O)NC)OC(n2cnc3c(NC(=O)Nc4ccccc4)ncnc32)C1O[Si](C)(C)C(C)(C)C` (stereo not given), the growth is 91.7% in the experiment on NCI-H23 lung; 75.9% in the experiment on NCI-H226 lung; 90.5% in the experiment on NCI-H322M lung; 78.9% in the experiment on HOP-62 NSCLC; 47.6% with NCI-H460 lung; 63.1% in the experiment on HOP-92 NSCLC. For the same compound, the growth with NCI-H522 lung is 80.2%; in the experiment on A549/ATCC NSCLC, 22.4%; in the experiment on 786-0 renal, 76.1%; with COLO 205 colon, 43%; with DU-145 prostate, 63.3%; with K-562 leukemia it was 58.7%. Besides, the growth is 55.3% in the experiment with MALME-3M melanoma; 50.8% in the experiment on MDA-MB-231 breast; -45.2% (active) in the experiment on RXF 393 renal; 58.6% in the experiment on SF-268 CNS; 16% with SF-295 CNS; 52.6% in the experiment with SF-539 CNS. In addition, the results for the growth in the experiment with UACC-257 melanoma and with M14 melanoma were 87.5% and 67.3%, respectively.
On to `COc1nc2ccccc2cc1/C=[N+](\[O-])c1ccccc1`, for which the growth in the experiment on NCI-H23 lung is 75.4%; in the experiment on NCI-H226 lung, 69.5%; with NCI-H322M lung it was 86.5%; with HOP-62 NSCLC, 80.4%; in the experiment with NCI-H460 lung, 99.6%; with HOP-92 NSCLC, 64.4%. For the same compound, the growth in the experiment with NCI-H522 lung is 82.7%; with A549/ATCC NSCLC, 94.8%; in the experiment with 786-0 renal, 102%; in the experiment on COLO 205 colon it was 108%; in the experiment on DU-145 prostate, 102%; with K-562 leukemia, 13.5%. Also, the growth in the experiment on MALME-3M melanoma is 60.9%; in the experiment with MDA-MB-231 breast it was 57.5%; with RXF 393 renal it was 85.5%; with SF-268 CNS it was 65.5%; with SF-295 CNS, 93.5%; in the experiment with SF-539 CNS, 34.2%. Moreover, the growth is 93% with UACC-257 melanoma and 39.6% with M14 melanoma.
As to `CN(C)CCOc1ccc(/C(=C(/CCCCCCCCCC[P+](c2ccccc2)(c2ccccc2)c2ccccc2)c2ccccc2)c2ccccc2)cc1`, the growth is -83.2% (active) with NCI-H23 lung; -53.2% (active) with NCI-H226 lung; -96.6% (active) in the experiment with NCI-H322M lung; -66% (active) in the experiment on HOP-62 NSCLC; -79.2% (active) with NCI-H460 lung; -84.3% (active) in the experiment with HOP-92 NSCLC. Moreover, the growth is -75.1% (active) in the experiment with NCI-H522 lung; -64.3% (active) with A549/ATCC NSCLC; -76.6% (active) in the experiment with 786-0 renal; -64% (active) in the experiment with COLO 205 colon; -94.1% (active) with DU-145 prostate; -39.3% (active) in the experiment on K-562 leukemia. The growth in the experiment with MALME-3M melanoma is -82.2% (active); with MDA-MB-231 breast, -83.4% (active); in the experiment with RXF 393 renal it was -73.8% (active); with SF-268 CNS it was -72.1% (active); with SF-295 CNS, -88.6% (active); in the experiment on SF-539 CNS it was -88.9% (active). In addition, the growth in the experiment on UACC-257 melanoma was -77.4% (active); in the experiment with M14 melanoma it was -79.6% (active).
Turning to `CN(C)c1ccc(/C=C/C2=[N+](C)c3ccccc3C2(C)C)cc1`, the growth with NCI-H23 lung was 5.41% (active); in the experiment with NCI-H226 lung, 29.4%; in the experiment on NCI-H322M lung, 28.7%; in the experiment with HOP-62 NSCLC, 28.7%; in the experiment with NCI-H460 lung, 20%; in the experiment on HOP-92 NSCLC, -19.9% (active). The growth was 18.5% with NCI-H522 lung; 15.3% with A549/ATCC NSCLC; 25% with 786-0 renal; -76.2% (active) with COLO 205 colon; 25.3% in the experiment with DU-145 prostate; 14.2% in the experiment with K-562 leukemia. Besides, the growth was -6.64% (active) in the experiment on MALME-3M melanoma; 3.11% (active) in the experiment on MDA-MB-231 breast; 39.9% in the experiment on RXF 393 renal; 20.9% in the experiment with SF-268 CNS; 0.915% (active) in the experiment with SF-295 CNS; 16.9% in the experiment on SF-539 CNS. In addition, the growth in the experiment with UACC-257 melanoma was 12.6%; in the experiment with M14 melanoma, 18.4%.

Source of the values: PubChem BioAssay (NCI).
